# In the library only some 19% were active in any assay of this set; here they are far more common.
# IL1B secr inh: inhibitors of inflammasome signaling (IL-1 beta secretion). THP-1 LPS/ATP IL-1B secretion, AlphaLISA, 16 h; hits give low values. activity change, % at 57.5 µM. 360,000 tested, 4.7% active. AID 743279; in the data active means activity change below about -50%; inconclusive means mostly about -30% to -49%
#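 Secreted IL-1B measured by AlphaLISA bead assay after 16 h compound exposure of THP-1 cells; compounds (final up to 57.5 uM) added 1 h before LPS (250 ng/mL) and ATP (1.25 mM) stimulation; lower signal means less secretion.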
# DT40 TDP1 no CPT: qHTS for Inhibitors of human tyrosyl-DNA phosphodiesterase 1 (TDP1): qHTS in cells in absence of CPT; Potency, µM (top dose mostly 46.2 µM), hits mostly inhibitors; AID 686978, 2013; DT40 Tdp1-/- hTDP1 cells, no CPT, ATP luminescence, 48 h; 420,000 tested, 15% active; further: nearly all actives have a fitted effect of over 55% in size
#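 Growth kinetics read by CellTiter-Glo luminescence after ≥48 hr at 37 °C. Cells: DT40 Tdp1-/- stably carrying human TDP1, 400 per well, compound exposure in the absence of CPT (DMSO vehicle).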
# TDP1 block: blocks human tyrosyl-DNA phosphodiesterase 1; recombinant TDP1, AlphaScreen DNA substrate cleavage; Potency, µM (doses to about 130 µM), usual class: inhibitors; 350,000 tested, 0.28% active; further: nearly all actives have a fitted effect of over 40% in size
# Target sequence (Q9NUW8 whole entry, looked up): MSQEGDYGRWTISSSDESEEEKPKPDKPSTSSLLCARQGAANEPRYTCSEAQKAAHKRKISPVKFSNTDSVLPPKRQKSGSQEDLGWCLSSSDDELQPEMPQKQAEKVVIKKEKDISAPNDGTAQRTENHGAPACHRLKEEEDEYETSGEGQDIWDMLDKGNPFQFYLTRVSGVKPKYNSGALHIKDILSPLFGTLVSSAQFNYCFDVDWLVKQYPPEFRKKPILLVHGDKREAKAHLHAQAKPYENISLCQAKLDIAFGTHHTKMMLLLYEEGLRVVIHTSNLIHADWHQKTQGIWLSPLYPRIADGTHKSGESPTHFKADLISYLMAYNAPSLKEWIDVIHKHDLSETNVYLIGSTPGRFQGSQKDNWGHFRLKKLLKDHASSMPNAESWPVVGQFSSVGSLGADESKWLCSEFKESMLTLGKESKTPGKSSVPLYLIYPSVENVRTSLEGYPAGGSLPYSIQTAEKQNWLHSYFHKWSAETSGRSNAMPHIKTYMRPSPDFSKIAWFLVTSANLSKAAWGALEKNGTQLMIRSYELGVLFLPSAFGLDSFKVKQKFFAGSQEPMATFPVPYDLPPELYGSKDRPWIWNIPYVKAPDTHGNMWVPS
#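 Enzyme-compound mixtures sat 15 min at room temperature, followed by a 5 min reaction with 15 nM final substrate and 10 min with AlphaScreen beads. Recombinant human Tdp1 was used at 1 nM final.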
# DT40 TDP1 CPT: DT40-hTDP1 cell growth loss with CPT. chicken DT40 Tdp1-/-;hTDP1 cells + 20 nM CPT, ATP luminescence, 48 h. Potency, µM (top dose mostly 46.2 µM), usual class: inhibitors. 420,000 tested, 12% active. AID 686979; further: nearly all actives have a fitted effect of over 55% in size
#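 Chicken DT40 Tdp1-/- cells complemented with human TDP1, 400 cells/well, exposed to compounds plus 20 nM camptothecin for at least 48 h at 37 C; viability read as ATP content by CellTiter-Glo luminescence.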
# HepG2 viability: counter-screen for TGF-b inhibitors: cytotoxicity in HepG2 cells. HepG2 CAGA-GFP viability, ATP luminescence, 18 h. Potency, µM (highest dose often 46.1 µM), actives largely listed as cytotoxic. 410,000 tested, 0.76% active. AID 588856
#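 CellTiter-Glo luminescence gave cytotoxicity after 18 hours at 37 degrees C. The cells were HepG2 CAGA-GFP in 1% FBS DMEM, stimulated with 500 pg/mL TGF-beta after compound addition. %Activity was normalised to no-cell wells (complete cell-killing) and DMSO (no toxicity), and curves were fitted and classified.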
# TGFb SMAD3 inh: inhibitors of TGF-b signaling | 410,000 tested, 1.2% active | Potency, µM (highest dose often 46.1 µM), hits mostly inhibitors | HepG2 CAGA-GFP TGF-b/SMAD3 reporter, GFP fluorescence, 18 h; TGF-beta stimulated, 500 pg/mL final; further: nearly all actives have a fitted effect of over 65% in size
#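 HEPG2 CAGA-GFP, 1000 cells/well; 2 h settle, 37 C; cpd via pin tool; TGF-b 500 pg/mL final; 18 h, 37 C; GFP imaging ex488/em500-530; %Activity normalised to -TGF-b and +DMSO controls; CRC fit, curve class.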
# A number is an active result; 0 = inactive; ? = inconclusive; - = no result shown. Unless noted, the call rests on the fitted dose curve; in most records, active means well fitted curve in the direction sought with a large enough effect; inconclusive means small, poorly fitted or top-dose-only effect, or another doubt; inactive means no such curve, though single readings can be large; an effect the other way counts as inactive or inconclusive.
SMILES,IL1B secr inh,DT40 TDP1 no CPT,TDP1 block,DT40 TDP1 CPT,HepG2 viability,TGFb SMAD3 inh
Cc1ccc(-c2noc(C3CCCN(C(=O)c4ccccc4Br)C3)n2)cc1 (configuration not stated),0,21µM,-,?,0,0
CCOC(=O)[C@H]1[C@H]2COc3cc(OC)ccc3[C@@H]2N2C(=O)N(c3cccc(Cl)c3)C(=O)[C@@]12C,0,29µM,-,?,0,0
Nc1nc(Nc2cccc(F)c2)nc2ccccc12,-111.3,18.4µM,0,18.4µM,0,0
Clc1nc(CN2CCOCC2)nc2sc3c(c12)CCC3,0,0,0,0,0,0
Cc1cnc(C(=O)OCC(=O)N2CC(C)CC(C)C2)cn1 (configuration not stated),0,0,0,0,0,0
COc1cccc(NC(=O)Nc2cc(-c3cn4cccnc4n3)ccc2OC)c1,-,-,0,-,0,0
COc1c(C)cccc1C(=O)Nc1ccc(N2CCOCC2)c(Cl)c1,-69,?,0,?,0,0
COc1ccc(C2C=C(c3ccc(Cl)cc3)Nc3nc(NC(=O)CCC(=O)O)nn32)cc1 (configuration not stated),-,0,0,0,0,0
CCCN1CCC(=NNc2ccc(S(=O)(=O)N3CCOCC3)cc2[N+](=O)[O-])CC1,0,2.59µM,0,2.59µM,14.1µM,0
CCCCOc1ncnc2c1[nH]c1ccccc12,0,7.3µM,0,10µM,0,0
CSc1ccc(CSCC(=O)N2CCN(S(=O)(=O)c3ccc(C)cc3C)CC2)cc1,0,?,0,26µM,0,0
CCCc1cc(=O)n2nc(N3CCC(C(=O)N4CCN(c5cccc(OC)c5)CC4)CC3)sc2n1,?,5.8µM,0,12µM,0,?
CCc1ccc(NC(=O)C2=C(C)C(=O)OC23CCCCC3)cc1,-,16µM,0,16µM,0,-
COc1ccc(-c2nc(Cn3c(SCc4ccc(C)cc4)nc4ccncc43)c(C)o2)cc1OC,0,?,0,?,0,?
COc1ccc(N2CCN(Cc3nc(Cc4cccc(F)c4)no3)C(C)C2)cc1 (configuration not stated),0,18µM,0,0,0,0
COc1cccc(NC(=O)Cc2nnc(SCC(=O)NC3CCCC3)n2C)c1,0,?,0,0,0,0
Cc1ccsc1CN(Cc1ccco1)c1cnc(S(C)(=O)=O)nc1C(=O)Nc1ccc(Cl)cc1,-,?,0,?,0,0
COc1ccc(CCNC(=O)CN2C(=O)NC(Cc3c[nH]c4ccccc34)C2=O)cc1 (configuration not stated),0,0,-,0,0,0
O=C(NCc1ccccc1F)C1CCCN1C(=O)Nc1ccccc1 (configuration not stated),0,0,0,0,0,0
CCS(=O)(=O)N1CCCc2cc(C(=O)Nc3cccc(C(C)=O)c3)ccc21,-,26µM,0,?,0,0
O=C(c1cc(-c2ccccc2)on1)N1CCN(Cc2ccc3c(c2)OCO3)CC1,0,0,0,0,0,0
O=C(CCS(=O)(=O)c1cc(Br)cc2c1N(C(=O)C1CC1)CC2)N1CCN(c2ccccc2)CC1,-,0,0,0,0,0
COc1ccc(Nc2nc(-c3sc(N)nc3C)cs2)cc1,0,?,0,?,0,0
CCOC(=O)[C@]12CCC=C1N(Cc1cccc3ccccc13)C(=O)[C@H](CC(=O)NCCc1ccccc1OC)C2,?,18µM,-,?,-,-
Cc1cc(NC(=O)c2cccnc2)cc(-c2nc3cc(Cl)ccc3o2)c1O,-,-,0,-,0,0
SMILES,IL1B secr inh,DT40 TDP1 no CPT,TDP1 block,DT40 TDP1 CPT,HepG2 viability,TGFb SMAD3 inh
COc1ccc(NC(=O)Cn2cc(C(C)=O)c3ccccc32)cc1,0,?,-,5.2µM,0,0
C=CCOC(=O)C(C#N)c1nc2ccccc2nc1N1CCC(C(=O)OCC)CC1 (configuration not stated),0,18µM,0,?,0,0
COc1cc2nc(Cl)nc(N3CCCCC3)c2cc1OC,-61,26µM,0,0,0,0
COc1ccc(NC(=O)c2cc([N+](=O)[O-])ccc2N2CCCCC2)cc1,0,21µM,0,21µM,0,0
CC(C)C[C@H]1CNC(=S)N1CC1CCN(CC2CCCC2)CC1,0,0,-,0,0,0
Cc1onc(-c2ccccc2Cl)c1C(=O)N(Cc1nc(-c2ccccc2)no1)C1CCCCC1,0,18µM,0,?,0,0
CC(C)CCn1c(=O)c2sccc2n2c(CCCC(=O)Nc3ccc(F)c(Cl)c3)nnc12,-,?,0,0,0,?
NC(=O)c1cc(-c2ccccc2)sc1NC(=O)CN1CCCCC1,-51,23µM,0,21µM,0,?
